Screens (PubChem BioAssay)
Cav3 T inh: blocks human Cav3.2 T-type calcium channel. O95180. Cav3.2-expressing cells, Fluo-4 calcium fluorescence FDSS; stronger effect = lower value. B-score at 10 µM. actives 4% (n = 100,000);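 active = single-dose well whose peak fluorescence ratio is a statistical outlier from its plate by either plate-standardised score or position-corrected B-score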
CYP2C9 inhib: human CYP2C9 inhibition; inhibition, % at 5 µM; CYP2C9 Supersomes, luciferin-H conversion, luminescence; AID 777; actives 20% (n = 96,000); P11712;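 active = blocking of liver enzyme CYP2C9 beyond about 50% at 5 µM, limit read from the data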
Pyk2 oligo antag: antagonists of human Pyk2 oligomerization. Q293 cells, Pyk2 FERM NanoBiT luminescence; stronger effect = lower value. actives 0.83% (n = 99,000). z-score (the deposit names both 25 µM and 10 µM);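 active = Z-score of -3 or lower, scaled per plate to the spread of control and sample wells; inactive = z-score above -3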;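 note: negative z-score means lost luminescence so less FERM oligomerization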
CYP2C9 act: CYP2C9 (human) activation. activation factor at 5 µM. P11712. actives 1.4% (n = 96,000). AID 1024. recombinant CYP2C9, luciferin-H conversion, luminescence; stronger effect = higher value; factor 1 = untreated enzyme, 0 = blocked;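 active = activation factor of 2 or more for CYP2C9 at a 5 µM dose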;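 note: 0 = sulfaphenazole-blocked wells and 1 = vehicle-only wells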
CYP2C19 inhib: inhibitors of human CYP2C19; P33261; actives 21% (n = 96,000); inhibition, % at 5 µM; CYP2C19 Supersomes, luciferin-H EGE luminescence, 30 min;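 active = CYP2C19 inhibition above a set limit at 5 µM in the primary screen, cut at about 50% in these data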;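 note: plate controls were negative control wells for no effect and 2.5 mM tranylcypromine positive control for full effect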
Target sequence (P33261 whole entry, looked up): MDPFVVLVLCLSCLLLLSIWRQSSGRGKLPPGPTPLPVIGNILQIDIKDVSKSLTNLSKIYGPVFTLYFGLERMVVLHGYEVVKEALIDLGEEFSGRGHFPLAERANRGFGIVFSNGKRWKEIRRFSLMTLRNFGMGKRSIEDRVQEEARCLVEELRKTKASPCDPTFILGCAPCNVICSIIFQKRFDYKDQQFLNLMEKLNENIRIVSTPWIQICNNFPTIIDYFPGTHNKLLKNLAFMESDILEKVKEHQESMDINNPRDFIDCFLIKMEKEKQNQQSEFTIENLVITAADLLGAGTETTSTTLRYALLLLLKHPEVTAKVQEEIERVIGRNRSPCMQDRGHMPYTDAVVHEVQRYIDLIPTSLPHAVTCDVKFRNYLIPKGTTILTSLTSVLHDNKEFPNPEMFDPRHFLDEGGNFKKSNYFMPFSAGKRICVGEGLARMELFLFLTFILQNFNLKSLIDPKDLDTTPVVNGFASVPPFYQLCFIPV
CYP2C19 activ: activators of human cytochrome P450 2C19 | recombinant CYP2C19, luciferin-H EGE luminescence; stronger effect = higher value; 0 = fully inhibited enzyme, 1 = untreated enzyme | P33261 | AID 1025 | activation factor at 5 µM | 96,000 tested, under 10 active;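 active = activation factor of at least 2 at 5 µM in the primary screen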;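 note: 0 = wells with 2.5 mM tranylcypromine and 1 = vehicle-only wells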
Starred values were filed as active, the others as inactive. Rows were chosen to be rich in hits. Some 27% of all compounds tested hit in one or more screens of this group.

Screening CCOC(=O)N1CCC(c2nc3ccccc3[nH]2)CC1 returned Cav3 T inh 0.00688, CYP2C9 inhib 21.2, Pyk2 oligo antag 0.13, CYP2C9 act 0.8, CYP2C19 inhib 4.8 and CYP2C19 activ 1.
For CCOc1ccc2nc(NC(=O)CN3CCN(c4ccccn4)CC3)sc2c1 the results were Cav3 T inh -0.711, CYP2C9 inhib 4.8, CYP2C9 act 1, CYP2C19 inhib -2.4 and CYP2C19 activ 1.
Screening O=C(CN1CCN(C(=O)c2ccccc2F)CC1)Nc1ccc(Br)cc1 returned Cav3 T inh 0.295, CYP2C9 inhib -169.5, Pyk2 oligo antag 0.75, CYP2C9 act 2.7*, CYP2C19 inhib 27.3 and CYP2C19 activ 0.7.
Screening O=C(COC(=O)c1ccccc1NCc1ccco1)Nc1ccc2c(c1)OCO2 returned Cav3 T inh -0.53, CYP2C9 inhib 41.1, Pyk2 oligo antag 0.23, CYP2C9 act 0.6, CYP2C19 inhib 0.3 and CYP2C19 activ 1.
`CC(C)CC(=O)N1CCN(S(=O)(=O)c2ccc3ccccc3c2)CC1` gave Cav3 T inh 1.84, CYP2C9 inhib -92.3, Pyk2 oligo antag -0.55, CYP2C9 act 1.9, CYP2C19 inhib 95.7* and CYP2C19 activ 0.
For CCOc1ccc(C(CC(=O)O)NC(=O)c2ccco2)cc1OC (centres undefined) the results were Cav3 T inh 0.15, CYP2C9 inhib -15.5, Pyk2 oligo antag 0.28, CYP2C9 act 1.2, CYP2C19 inhib -10.7 and CYP2C19 activ 1.1.
`N#Cc1ccc2ccn(CC(=O)NC3CCCCCC3)c2c1` gave Cav3 T inh -1.52, CYP2C9 inhib 27.4, Pyk2 oligo antag -0.35, CYP2C9 act 0.7, CYP2C19 inhib 58.1* and CYP2C19 activ 0.4.
For CCCCC(CC)C(=O)NCc1ccccc1OC (centres undefined) the results were Cav3 T inh 0.342, CYP2C9 inhib -1.2, Pyk2 oligo antag 0.08, CYP2C9 act 1, CYP2C19 inhib 53.4* and CYP2C19 activ 0.5.
Cc1onc(-c2ccccc2Cl)c1C(=O)Nc1cccc(-c2cn3cccnc3n2)c1 was read as Cav3 T inh -0.342, CYP2C9 inhib 84.8*, Pyk2 oligo antag -0.61, CYP2C9 act 0.2, CYP2C19 inhib 61.5* and CYP2C19 activ 0.4.
CCOC(=O)c1nnn(-c2nonc2N)c1-c1cccc2ccccc12 was read as Cav3 T inh -3.16, CYP2C9 inhib 83.7*, Pyk2 oligo antag -1.65, CYP2C9 act 0.2, CYP2C19 inhib 98.1* and CYP2C19 activ 0.
CC1Cc2ccccc2N1C(=O)CSc1nnc(-c2ccc(S(=O)(=O)N3CCCC3)cc2)o1 (centres undefined) was read as Cav3 T inh 0.0271, CYP2C9 inhib 88.1*, Pyk2 oligo antag 0.38, CYP2C9 act 0.1, CYP2C19 inhib 65.9* and CYP2C19 activ 0.3.
For C/C(=N\NC(=O)C(NC(=O)c1ccccc1)C(C)C)c1ccccc1 (centres undefined) the results were Cav3 T inh -1.29, CYP2C9 inhib -4.3, Pyk2 oligo antag 1.52, CYP2C9 act 1, CYP2C19 inhib 32.2 and CYP2C19 activ 0.7.
Cc1cc(=O)n2nc(N3CCC(C(=O)NCc4cccnc4)CC3)sc2n1 was read as CYP2C9 inhib 6.1, Pyk2 oligo antag 1.17, CYP2C9 act 0.9, CYP2C19 inhib 0.4 and CYP2C19 activ 1.
`O=C(Nc1ccccc1)N1CCC(C(=O)N2CCN(S(=O)(=O)c3cccc(F)c3)CC2)CC1` gave Cav3 T inh 0.613, CYP2C9 inhib -12.6, Pyk2 oligo antag 1.28, CYP2C9 act 1.1, CYP2C19 inhib -8.6 and CYP2C19 activ 1.1.
For CCOc1ccccc1C(=O)N1CCC(n2nnc3cc(C(F)(F)F)ccc32)CC1 the results were Cav3 T inh -0.0465, CYP2C9 inhib 53.1*, Pyk2 oligo antag 0.64, CYP2C9 act 0.5, CYP2C19 inhib 68.5* and CYP2C19 activ 0.3.
For CC(=O)c1cccc(NC(=O)CN(Cc2ccccc2)S(C)(=O)=O)c1 the results were Cav3 T inh 0.785, CYP2C9 inhib 37.5, Pyk2 oligo antag 0.56, CYP2C9 act 0.6, CYP2C19 inhib 75.6* and CYP2C19 activ 0.2.
For Cc1nn(S(=O)(=O)c2cccs2)c(C)c1Sc1ccc([N+](=O)[O-])cc1 the results were Cav3 T inh -2.21, CYP2C9 inhib 27.8, Pyk2 oligo antag -1.37, CYP2C9 act 0.7, CYP2C19 inhib 24.3 and CYP2C19 activ 0.8.
For CN(C(=O)CSc1nnc(Nc2ccccc2)s1)c1c(N)n(Cc2ccccc2)c(=O)[nH]c1=O the results were CYP2C9 inhib 64.1*, Pyk2 oligo antag 0.05, CYP2C9 act 0.4, CYP2C19 inhib 25.9 and CYP2C19 activ 0.7.
Screening CCCOc1ccc(C2C(C(=O)OC)=CN(CCOC)C=C2C(=O)OC)cc1 returned Cav3 T inh -1.34, CYP2C9 inhib 39.0, Pyk2 oligo antag -3.46*, CYP2C9 act 0.6, CYP2C19 inhib 20.2 and CYP2C19 activ 0.8.
Screening COc1cc2c(cc1NC(=O)COC(=O)Cn1cnc3ccccc31)oc1ccccc12 returned Cav3 T inh -1.26, CYP2C9 inhib 60.7*, Pyk2 oligo antag -0.22, CYP2C9 act 0.4, CYP2C19 inhib 39.9 and CYP2C19 activ 0.6.
Screening CCCCNC(=O)c1onc(CSc2ccc(OC)cc2)c1C(=O)O returned Cav3 T inh -0.208, CYP2C9 inhib 79.8*, CYP2C9 act 0.2, CYP2C19 inhib -11.7 and CYP2C19 activ 1.1.
CNS(=O)(=O)c1cccc(C(=O)OCc2cc(Cl)cc3c2OCOC3)c1 was read as Cav3 T inh -4.15*, CYP2C9 inhib -92.2, Pyk2 oligo antag -0.45, CYP2C9 act 1.9, CYP2C19 inhib 77.5* and CYP2C19 activ 0.2.
COc1ccc(C(=O)Nn2c(SCC(=O)NCc3ccco3)nc3ccccc3c2=O)cc1 was read as Cav3 T inh -0.0509, CYP2C9 inhib 80.3*, Pyk2 oligo antag -0.62, CYP2C9 act 0.2, CYP2C19 inhib 13.3 and CYP2C19 activ 0.9.
`COc1cccc(-n2c(CNC(=O)OC(C)(C)C)n[nH]c2=S)c1` gave Cav3 T inh 0.468, CYP2C9 inhib 2.7, Pyk2 oligo antag 0, CYP2C9 act 1, CYP2C19 inhib 1.1 and CYP2C19 activ 1.
For COc1ccc(C(=O)NN2CC(O)=C(c3nc4ccccc4n3C)C2=N)cc1OC the results were Pyk2 oligo antag 0.93.
Screening C=CCn1c(SCc2nc3ccccc3[nH]2)nnc1-c1ccccn1 returned Cav3 T inh -0.0275, CYP2C9 inhib 19.3, Pyk2 oligo antag -0.57, CYP2C9 act 0.8, CYP2C19 inhib 97.3* and CYP2C19 activ 0.
Screening Cc1cc(C(=O)COC(=O)C2=NNC(=O)CC2)c(C)n1-c1ccccc1 returned Cav3 T inh 0.468, CYP2C9 inhib 31.7, Pyk2 oligo antag 0.28, CYP2C9 act 0.7, CYP2C19 inhib 50.1* and CYP2C19 activ 0.5.
For CSc1nc2ccc(NC(=O)C3CC(=O)N(Cc4ccccc4)C3)cc2s1 (centres undefined) the results were Cav3 T inh -2.19, CYP2C9 inhib 33.2, Pyk2 oligo antag -0.74, CYP2C9 act 0.7, CYP2C19 inhib 15.9 and CYP2C19 activ 0.8.
